# From PubChem
# Pol iota inh = inhibitors of human DNA polymerase iota | 390,000 tested, 1% active | Q9UNA4 | Pol iota fluorescent replication assay, 10 min | Potency, µM (doses to about 115 µM), usual class: inhibitors
#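 Fluorescent replication assay read twice, at 0 min and 10 min after adding 50 nM (final) substrate. Enzyme (10 nM) and compounds were first incubated 15 min at room temperature; enzyme-free buffer wells were negative controls.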
# Pol eta inh-1 = inhibitors of human DNA polymerase eta; Q9Y253; recombinant Pol eta, fluorescent DNA replication assay; Potency, µM (highest dose often 114 µM), most hits filed as inhibitors; 390,000 tested, 1.2% active; AID 588591
#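 Pol eta at 10 nM preincubated with compounds 15 min at room temperature; reaction started with fluorescent substrate (50 nM final) and read kinetically at 0 and 10 min.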
# Pol beta inh = blocks human DNA polymerase beta activity. Pol beta primer extension/strand displacement, fluorescence kinetic. Potency, µM (top dose mostly 114 µM), actives largely listed as inhibitors. 340,000 tested, 1.3% active
#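 Kinetic readout of DNA synthesis with strand displacement by Pol beta. Compound and 10 nM enzyme sit 15 min at room temperature; 50 nM substrate starts the reaction, read immediately and at 10 min.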
# Pol kappa inh-1 = inhibitors of human DNA polymerase kappa. Q9UBT6. purified Pol kappa, fluorescent DNA synthesis assay, 10 min. Potency, µM (doses to about 107 µM), most hits filed as inhibitors. 400,000 tested, 0.53% active
#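 Readout: fluorescence, taken kinetically at 0 and 10 min. Conditions: 10 nM Pol kappa, 15 min RT compound preincubation, 50 nM substrate final. Controls: enzyme-free buffer wells.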
# L3MBTL1 inh = blocks human L3MBTL1. 230,000 tested, 0.66% active. Potency, µM (doses to about 57.1 µM), hits mostly inhibitors. AlphaScreen L3MBTL1–H3K9me1 peptide binding. AID 485360. Q9Y468; further: nearly all actives have a fitted effect of over 60% in size
# Target sequence (Q9Y468 whole entry, looked up): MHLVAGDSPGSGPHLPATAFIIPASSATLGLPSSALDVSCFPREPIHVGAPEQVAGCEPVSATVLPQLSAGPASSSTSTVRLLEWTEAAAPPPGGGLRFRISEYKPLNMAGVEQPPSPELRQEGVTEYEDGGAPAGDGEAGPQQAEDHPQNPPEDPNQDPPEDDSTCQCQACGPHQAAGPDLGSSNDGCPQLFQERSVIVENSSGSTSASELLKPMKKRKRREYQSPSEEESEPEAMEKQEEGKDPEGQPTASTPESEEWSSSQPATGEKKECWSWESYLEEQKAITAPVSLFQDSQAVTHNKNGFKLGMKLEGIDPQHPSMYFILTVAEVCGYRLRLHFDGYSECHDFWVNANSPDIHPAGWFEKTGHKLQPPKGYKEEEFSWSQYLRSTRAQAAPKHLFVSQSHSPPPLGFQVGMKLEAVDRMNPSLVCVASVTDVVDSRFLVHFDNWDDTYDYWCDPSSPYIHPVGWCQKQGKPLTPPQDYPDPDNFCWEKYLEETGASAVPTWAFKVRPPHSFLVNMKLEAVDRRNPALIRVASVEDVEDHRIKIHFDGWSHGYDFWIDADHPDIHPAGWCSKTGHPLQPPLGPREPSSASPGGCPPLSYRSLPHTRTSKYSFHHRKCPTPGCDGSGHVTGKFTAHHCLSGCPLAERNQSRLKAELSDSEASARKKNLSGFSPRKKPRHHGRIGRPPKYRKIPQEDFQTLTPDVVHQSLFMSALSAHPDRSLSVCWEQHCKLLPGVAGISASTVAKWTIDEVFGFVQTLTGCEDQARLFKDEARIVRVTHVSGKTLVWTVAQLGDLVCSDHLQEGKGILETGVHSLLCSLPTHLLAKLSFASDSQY
#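 L3MBTL1 (50 nM) pre-complexed 30 min with biotinylated H3(1-15)K9me1 peptide (75 nM), then compounds added for 30 min at room temperature; AlphaScreen streptavidin donor/nickel chelate acceptor beads (10 ug/mL final) read after 30 min dark incubation.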
# GALK inh confirm = galactokinase (human) inhibition, confirmation; shares compounds with Pol eta inh-1; purified GALK, Kinase-Glo ATP depletion luminescence; Potency, µM (highest dose often 115 µM), most hits filed as inhibitors; 150 tested, 70% active
# Redox cycling = redox cycling activity in phenol red-HRP assay. 150 tested, 40% active. Phenol red-HRP H2O2 redox cycling, absorbance 600 nm. shares compounds with Pol eta inh-1. AID 2035. Potency, µM (titrated, usually from 115 µM), most hits filed as inhibitors
# HEK293 viability = counter-screen for GALK inhibitors: HEK293 cell cytotoxicity | shares compounds with Pol eta inh-1 | HEK-293 viability, ATP luminescence (CellTiter-Glo), 24/48 h | Potency, µM (titrated, usually from 46.1 µM), usual class: inhibitors | 170 tested, 10% active
# Pol kappa inh-2 = Pol kappa (human) inhibition, cherry-pick confirmation; shares compounds with Pol eta inh-1; purified Pol-kappa, fluorescent strand-displacement substrate; Potency, µM, hits mostly inhibitors; 920 tested, 76% active
# Pol eta inh-2 = confirmation of human DNA polymerase eta inhibitors | shares compounds with Pol eta inh-1 | Pol eta primer extension, TAMRA/BHQ fluorescence, 10 min | Potency, µM, most hits filed as inhibitors | 2,600 tested, 64% active
# Hits are given with their value; n = inactive; u = inconclusive; x = not tested or not shown; [ ] = dose if it differs, or a comment. Compounds with a hit are over-represented: about 2.4% of the library has one in this group of screens. The call rests on the fitted dose curve; in most records, active means well fitted curve in the direction sought with a large enough effect; inconclusive means small, poorly fitted or top-dose-only effect, or another doubt; inactive means no such curve, though single readings can be large; an effect the other way counts as inactive or inconclusive.
SMILES,Pol iota inh,Pol eta inh-1,Pol beta inh,Pol kappa inh-1,L3MBTL1 inh,Pol kappa inh-2,Pol eta inh-2,others
COc1ccccc1NC(=O)c1cc2cc3ccc(OC)c(Cl)c3nc2s1,n,u,2.8µM,n,x,21,u,
O=C(C[n+]1ccncc1)c1ccc(Br)cc1,n,x,x,n,x,x,x,
Cc1ccc(S(=O)(=O)N2[C@@H](c3cccc(Cl)c3)C(C(=O)O)=CC[C@H]2c2ccc(C(C)C)cc2)cc1,u,89.1µM,x,u,n,u,x,
O=C(COc1ccccc1F)Nc1ccc2nc(SCC(=O)N3CCCC3)sc2c1,n,n,n,n,x,x,x,
Cc1occc1C(=O)N1CCN(c2ccc(Cl)cc2)CC1,n,n,n,n,x,x,x,
O=S1(=O)CCO[C@H]2CCCC[C@@H]2N1Cc1ccccc1F,n,x,x,n,x,x,x,
O=C(CSCc1ccccc1)N1CCN(S(=O)(=O)c2ccc(F)cc2)CC1,n,n,n,n,x,x,x,GALK inh confirm=n;Redox cycling=n;HEK293 viability=n
O=C(/C=C/c1ccc(NC(=O)c2ccccc2-c2ccccc2C(=O)O)cc1)c1ccccc1,u,11.2µM,n,n,n,x,30.1,
Oc1ccc(NCc2ccccc2OCc2ccccc2Cl)cc1,u,x,n,n,x,x,u,
Cc1cc(C)cc(-n2c(C)cc(C(=O)C(=O)Nc3nnc(C)s3)c2C)c1,n,n,n,n,x,x,x,
O=C1C=CC(=O)N1CCCCCCCCCCN1C(=O)C=CC1=O,u,35µM,x,n,x,u,x,
Cn1c2ccccc2c(=O)n2c(=O)c3ccccc3cc12,x,x,n,x,n,x,x,GALK inh confirm=10.6µM;Redox cycling=9.43µM;HEK293 viability=n
Cc1ccc(C2C(/C=C3/SC(=S)NC3=O)=C(c3cccs3)Oc3ccccc32)cc1 (configuration not stated),u,70.8µM,31.6µM,u,x,u,u,
COc1ccc(CNC(=O)C2=C(C)C(=O)OC23CCCCC3)cc1,n,n,n,n,x,x,x,
CCc1ccc(NCCC(=O)c2ccc(Cl)cc2)cc1,n,n,n,n,n,x,x,
CCn1c(/C=C/c2ccc(O)c(O)c2)nc2ccccc2c1=O,u,14.1µM,22.4µM,79.4µM,20µM,x,67.5,
Cc1nc(Nc2nc3ccccc3o2)nc2c1CCCC2,x,x,x,x,x,x,x,HEK293 viability=n
Cc1cc(C)nc(Nc2nc3ccccc3o2)n1,n,n,n,n,n,x,x,
CC(=O)c1sc2nc(CSc3nnnn3-c3ccccc3)[nH]c(=O)c2c1C,11.2µM,10µM,12.6µM,u,u,x,67.5,
O=c1[nH]c2ccc(S(=O)(=O)N3CCN(S(=O)(=O)c4c(F)cccc4F)CC3)cc2[nH]c1=O,x,x,x,x,x,53.2,x,
O=C(NCCc1ccccc1Cl)c1ccc2c(c1)nc1n2CCOC1,n,n,n,n,x,x,x,
CC(=O)N(\C=C/C=C/C=C1\Sc2ccccc2C1=O)c1ccccc1,u,79µM,20µM,25µM,x,75,u,
O=C(O)c1cc(-c2ccc(/C=N/NC(=S)Nc3ccccc3)o2)ccc1Cl,35µM,20µM,28µM,79µM,u,75,u,
COc1ccc(/C=C2\CCc3c2nc2ccccc2c3C(=O)O)cc1OC,u,20µM,n,n,u,x,54,
CC(=O)Nc1ccc(S(=O)(=O)N(C)c2ccc(OCCOc3cccc(C)c3)cc2)cc1,32µM,20µM,x,u,n,38,u,
COc1ccc(C(=O)N2CCC3(CCCN(c4ccccc4)C3)CC2)cc1,x,x,x,n,x,x,x,
Cc1nc(Nc2nc3ccccc3o2)nc2c1C(=O)CC(C)(C)C2,x,x,x,x,x,x,x,HEK293 viability=n
